# From PubChem BioAssay
# Rows were chosen to be rich in hits. Some 17% of all compounds tested hit in one or more screens of this group.
# HT1080-NT tox: qHTS for induction of synthetic lethality in tumor cells producing 2HG: qHTS for the HT-1080-NT fibrosarcoma cell line; HT-1080-NT fibrosarcoma viability, CellTiter-Glo ATP luminescence, 48 h; Potency, µM (titrated, usually from 46.1 µM), for inactives: at the top dose activity, negative = less viability, usual class: cytotoxic; 360,000 tested, 1.6% active;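 note: NT is the 2HG producing partner of a matched IDH1 knockdown line; 0% = DMSO-treated cells and -100% = media-only wells without cells; nearly all actives have a fitted effect of over 55% in size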
#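 HT-1080-NT fibrosarcoma cells (2HG-overproducing), 750 cells/well in RPMI with 5% FBS, dosed after 2 h and incubated 48 h at 37C. CellTiter-Glo luminescence normalized to DMSO and no-cell wells; concentration-response curves fitted and classed.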
# HepG2 tox: qHTS for Inhibitors of TGF-b: Cytotox Counterscreen | HepG2 CAGA-GFP viability, ATP luminescence, 18 h | 410,000 tested, 0.76% active | Potency, µM (titrated, usually from 46.1 µM), without a hit: at the highest dose activity change, negative = cytotoxicity, most hits filed as cytotoxic | AID 588856, 2011
#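 CellTiter-Glo luminescence gave cytotoxicity after 18 hours at 37 degrees C. The cells were HepG2 CAGA-GFP in 1% FBS DMEM, stimulated with 500 pg/mL TGF-beta after compound addition. %Activity was normalised to no-cell wells (complete cell-killing) and DMSO (no toxicity), and curves were fitted and classified.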
# DT40 TDP1 no CPT: qHTS for Inhibitors of human tyrosyl-DNA phosphodiesterase 1 (TDP1): qHTS in cells in absence of CPT | DT40 Tdp1-/- hTDP1 cells, no CPT, ATP luminescence, 48 h | Potency, µM (series often up to 46.2 µM), for the others: at the top dose activity change, negative = growth inhibition, hits mostly inhibitors | 420,000 tested, 15% active | AID 686978, 2013; note: % is set by controls: 0 for no effect and ±100 for the full control effect; nearly all actives have a fitted effect of over 55% in size
#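 A cellular qHTS used chicken DT40 cells lacking endogenous Tdp1 but carrying stably transfected human TDP1. Compounds were applied without camptothecin, and cell growth kinetics were judged by ATP-dependent luminescence after ≥48 hr.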
# HT1080 IDH1KD tx: qHTS for induction of synthetic lethality in tumor cells producing 2HG: qHTS for the HT-1080-IDH1KD cell line; AID 686971, 2013; 360,000 tested, 2% active; HT-1080 IDH1 knockdown viability, ATP luminescence, 48 h; Potency, µM (top dose mostly 46.1 µM), for inactives: at the top dose activity, negative = toxicity, usual class: cytotoxic;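 note: 0% = DMSO wells and -100% = cell-free medium wells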
#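 HT-1080-IDH1KD cells (IDH1 knocked down), 750/well in RPMI with 5% FBS, treated with compound 48 h at 37 degrees C. Viability by CellTiter-Glo luminescence, normalised to DMSO and no-cell wells; concentration-response curves classed.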
# TGFb inhibitor: qHTS for Inhibitors of TGF-b. HepG2 CAGA-GFP TGF-b/SMAD3 reporter, GFP fluorescence, 18 h; TGF-beta stimulated, 500 pg/mL final. Potency, µM (series often up to 46.1 µM), inactives show at the top dose activity, negative = inhibition, most hits filed as inhibitors. 410,000 tested, 1.2% active. AID 588855, 2011; note: % is set by controls: 0 for no effect and ±100 for the full control effect; nearly all actives have a fitted effect of over 65% in size
#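 Read-out: total well GFP (ex488/em500-530) summed from mean per-cell fluorescence. Cells: HEPG2 CAGA-GFP, 1% FBS DMEM, 18 h at 37 degrees C with 500 pg/mL final TGF-beta. Unstimulated wells served as the full-inhibition control; stimulated DMSO wells = 0%.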
# DT40 TDP1 CPT: qHTS for Inhibitors of human tyrosyl-DNA phosphodiesterase 1 (TDP1): qHTS in cells in presence of CPT; chicken DT40 Tdp1-/-;hTDP1 cells + 20 nM CPT, ATP luminescence, 48 h; Potency, µM (titrated, usually from 46.2 µM), for the others: top-dose activity change, negative = growth inhibition, hits mostly inhibitors; 420,000 tested, 12% active; note: % is set by controls: 0 for no effect and ±100 for the full control effect; nearly all actives have a fitted effect of over 55% in size
#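 Chicken DT40 Tdp1-/- cells stably complemented with human TDP1 were seeded at 400 cells/well in medium containing 20 nM camptothecin, exposed to pin-transferred compounds, and grown at 37 °C for at least 48 hr. Viability was read as ATP luminescence.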
# Numbers without * were called inactive; u = inconclusive; x = not tested or not shown. Calls come from the whole dose curve; as a rule, active = well fitted curve in the direction sought with a large enough effect; inconclusive = small, poorly fitted or top-dose-only effect, or another doubt; inactive = no such curve, though single readings can be large; an effect the other way counts as inactive or inconclusive. Potency is the fitted concentration of half-maximal effect.
SMILES,HT1080-NT tox,HepG2 tox,DT40 TDP1 no CPT,HT1080 IDH1KD tx,TGFb inhibitor,DT40 TDP1 CPT
CC(C)(C)c1ccc(C(=O)N2CCCN(C(=O)c3ccc(C(C)(C)C)cc3)CC2)cc1,16%,5%,13µM*,20%,-10%,u
O=C(Nc1ccc(N2CCN(C(=O)c3ccccc3)CC2)cc1)c1ccc(Br)o1,2%,6%,u,6%,u,16µM*
Oc1ccccc1CN1CCCC(N2CCN(c3cccc(C(F)(F)F)c3)CC2)C1 (centres undefined),-6%,-25%,u,-7%,-19%,18µM*
Cc1nc(SCC(=O)Nc2ccccc2Cl)c2c(C)c(C)sc2n1,-7%,-6%,u,-17%,-13%,u
CO/N=C/c1ccc(Sc2ccccc2)c([N+](=O)[O-])c1,-2%,-5%,u,3%,u,5%
Cc1ccnc2ccc(N)cc12,x,-29%,u,x,-10%,u
COc1cccc(Nc2nc3ccccc3n3nnnc23)c1,-10%,-13%,u,-7%,2%,u
COc1cccc(C2c3c(-c4cc(Cl)c(C)cc4O)n[nH]c3C(=O)N2Cc2cccnc2)c1 (centres undefined),u,12%,16µM*,u,-9%,u
CCC[n+]1c2ccccc2cc2ccccc21,16µM*,-49%,2.6µM*,u,u,2.9µM*
CCOc1ccccc1NC(=O)C(OC(=O)c1ccccc1O)c1ccccc1 (centres undefined),8%,-7%,u,11%,u,u
O=[N+]([O-])c1ccc(N=Nc2ccc(O)cc2O)cc1,18µM*,-34%,-6%,5.8µM*,u,u
Cc1ccc(NS(=O)(=O)c2ccc(C(=O)N3CCCCCCC3)cc2)cc1,-9%,-4%,u,-22%,-21%,23µM*
O=C(CC1S/C(=N/N=C2CCCCCC2)NC1=O)Nc1ccc(Br)cc1F (centres undefined),-14%,-30%,8%,2%,-31%,-1%
COc1ccc(C2=C(C)C(=NCCCN3CCN(c4cc(Cl)ccc4C)CC3)NS2(=O)=O)cc1,x,-40%,8.2µM*,x,u,6.5µM*
Cc1csc2c(N3CCC(C(=O)O)CC3)ncnc12,-3%,-14%,-5%,1%,-1%,-5%
O=C(CCN1C(=O)/C(=C/c2ccccc2)SC1=S)NNC(=O)c1cccnc1,-3%,-22%,u,1%,9%,-29%
O=C(Cc1ccc(Br)cc1)Nc1ccc2[nH]ncc2c1,-1%,-4%,-11%,-17%,-10%,1%
Cc1cccc(OCC(=O)Nc2ccccc2OCc2cc(=O)n3cc(C)ccc3n2)c1,x,10%,u,x,33%,13µM*
O=c1oc2c3c4c(cc2c2c1CCC2)OCCN4CCC3,-12%,-9%,u,-20%,1%,18µM*
Cc1cc(C(=O)N[C@@H](c2ccccc2)[C@]2(C)C[C@H]2[C@@H](C)C(=O)Nc2ccc3ccccc3c2)no1,-3%,-12%,u,-12%,u,u
CCOc1ccc(C(=O)NCCn2cc(SCC(=O)Nc3ccccc3)c3ccccc32)cc1,x,-14%,23µM*,x,10µM*,u
CCOC(=O)C1CCN(C(=O)c2cc3c(-c4ccc(OC)c(OC)c4)nn(C)c3s2)CC1,-18%,-14%,21µM*,-15%,-1%,16µM*
N=c1oc2ccc3ccccc3c2cc1-c1nc(-c2ccccc2)cs1,26%,0%,u,19%,128%,u
COc1ccccc1CNc1nc(-c2ccco2)nn1S(=O)(=O)c1ccc(C)cc1,x,-15%,u,x,-24%,u
CC(C)(C)c1cc2nc(NCCc3ccc(S(N)(=O)=O)cc3)ccn2n1,-8%,-10%,-25%,-5%,-4%,-15%
SMILES,HT1080-NT tox,HepG2 tox,DT40 TDP1 no CPT,HT1080 IDH1KD tx,TGFb inhibitor,DT40 TDP1 CPT
COc1ccc(N2CC(C(=O)Nc3cccnc3)CC2=O)cc1 (centres undefined),8%,0%,17%,5%,-17%,16%
NC(C(=O)O)c1cc(O)c(Cl)c(O)c1 (centres undefined),x,x,-16%,x,x,-1%
CCOC(=O)c1c(C)[nH]c(C)c1S(=O)(=O)NCC(=O)NCc1ccc(C)cc1,x,4%,-12%,x,-15%,-10%
O=C(COC(=O)Cc1ccc(Cl)c(Cl)c1)NCCc1ccccc1,5%,-17%,-17%,9%,-10%,-15%
COc1cc(OC)c(Cl)cc1N,5%,-21%,16µM*,6%,u,u
Cc1cc(Nc2cccc(Cl)c2)nc2ccc(NC(=O)Cc3ccc(Cl)cc3)cc12,x,-44%,u,x,u,18µM*
O=C(NCc1cccc(Cl)c1)c1c2c(nc3ccccc13)C(=O)N(C1CCCCC1)C2,x,-4%,10µM*,x,20%,15µM*
COc1ccc(C(=O)CCC(=O)N2CCN(c3ccc(C)cc3)C(C)C2)cc1 (centres undefined),0%,-12%,23µM*,-1%,-17%,u
